From paper PMC5700166 come the findings set out here.

Substitutions are numbered along the chain they refer to.

Experiment in all cases: protein-binding microarray (PBM); PBM: ~300 nM protein, 6 mM HEPES pH 7.8, 80 mM KCl, 0.5 mM EDTA, 0.5 mM EGTA, 6% glycerol, 35 ng/ul poly-dIdC, 1% milk, 1 h, room temperature; Ap Aiptasia and Nv Nematostella (sea anemones) / Co Capsaspora / Aq Amphimedon (sponge) / Dm Drosophila / Hu human; RHD is the Rel homology domain; high values mean tight binding
What all share (details): dsDNA, one strand shown

Experiment [1] concerns the target T1, GST-Ap-NF-kB RHD (Exaiptasia pallida (Aiptasia), UniProt A0A913YAJ5 2-422).
T1 sequence: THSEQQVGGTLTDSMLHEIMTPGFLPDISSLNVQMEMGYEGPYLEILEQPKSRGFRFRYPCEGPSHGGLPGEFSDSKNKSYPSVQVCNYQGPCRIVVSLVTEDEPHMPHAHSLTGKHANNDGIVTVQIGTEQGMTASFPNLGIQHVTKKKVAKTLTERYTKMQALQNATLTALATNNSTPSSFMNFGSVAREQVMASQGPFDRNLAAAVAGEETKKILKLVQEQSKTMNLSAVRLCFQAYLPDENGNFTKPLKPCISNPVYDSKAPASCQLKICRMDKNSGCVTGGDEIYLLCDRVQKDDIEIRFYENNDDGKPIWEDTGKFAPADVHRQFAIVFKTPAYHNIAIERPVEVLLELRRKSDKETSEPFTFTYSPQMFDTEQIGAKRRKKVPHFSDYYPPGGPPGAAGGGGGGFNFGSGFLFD

In experiment [2] the target is T2, GST-Nv-NF-kB (Cys allele) (Nematostella vectensis, UniProt E5G601 2-411).
T2 sequence: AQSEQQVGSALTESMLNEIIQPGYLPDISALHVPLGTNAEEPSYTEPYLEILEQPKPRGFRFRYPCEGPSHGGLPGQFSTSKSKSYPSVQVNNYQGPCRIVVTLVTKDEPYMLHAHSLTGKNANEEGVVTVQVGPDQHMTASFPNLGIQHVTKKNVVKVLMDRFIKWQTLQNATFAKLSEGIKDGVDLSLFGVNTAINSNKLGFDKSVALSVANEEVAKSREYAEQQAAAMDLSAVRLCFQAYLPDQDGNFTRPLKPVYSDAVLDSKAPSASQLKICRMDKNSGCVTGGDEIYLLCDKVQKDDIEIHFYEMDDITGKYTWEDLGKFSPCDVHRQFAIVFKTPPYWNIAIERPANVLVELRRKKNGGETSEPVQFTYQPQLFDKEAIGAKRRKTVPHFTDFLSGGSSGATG

Experiment [3] addresses T3, GST-Nv-NF-kB (Ser allele) (Nematostella vectensis, UniProt A7UNT2 2-411).
T3 sequence: T2 sequence with Q21R, C66S, S207N, E215Q, V217A, E225K, A268E, D399E

Experiment [4] deals with T4, GST-Co-NF-kB (Capsaspora owczarzaki, UniProt F1ARL5 200-546).
T4 sequence: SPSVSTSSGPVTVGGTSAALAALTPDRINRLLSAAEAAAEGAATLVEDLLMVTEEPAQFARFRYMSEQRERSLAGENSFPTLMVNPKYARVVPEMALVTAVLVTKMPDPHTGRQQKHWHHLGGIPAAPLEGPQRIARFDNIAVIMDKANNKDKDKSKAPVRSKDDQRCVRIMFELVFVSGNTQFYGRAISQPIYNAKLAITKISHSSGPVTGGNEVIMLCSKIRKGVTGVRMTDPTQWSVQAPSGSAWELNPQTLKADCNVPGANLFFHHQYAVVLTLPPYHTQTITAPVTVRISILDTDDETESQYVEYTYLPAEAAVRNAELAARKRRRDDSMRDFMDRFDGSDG

Experiment [5] deals with T5, GST-Dm-Relish (Drosophila melanogaster, UniProt Q94527 99-473).
T5 sequence: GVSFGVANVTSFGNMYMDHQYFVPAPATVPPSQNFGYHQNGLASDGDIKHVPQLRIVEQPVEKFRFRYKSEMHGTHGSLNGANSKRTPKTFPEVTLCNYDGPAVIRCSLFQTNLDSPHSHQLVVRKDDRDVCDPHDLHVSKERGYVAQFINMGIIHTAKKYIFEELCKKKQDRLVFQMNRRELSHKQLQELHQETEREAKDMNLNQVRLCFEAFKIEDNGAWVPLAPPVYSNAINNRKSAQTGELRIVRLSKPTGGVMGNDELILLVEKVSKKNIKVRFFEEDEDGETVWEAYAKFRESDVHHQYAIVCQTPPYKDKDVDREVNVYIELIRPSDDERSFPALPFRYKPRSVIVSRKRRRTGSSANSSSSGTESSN

In experiment [6] the target is T6, GST-Aq-NF-kB (Amphimedon queenslandica, UniProt A9Y5G7 2-389).
T6 sequence: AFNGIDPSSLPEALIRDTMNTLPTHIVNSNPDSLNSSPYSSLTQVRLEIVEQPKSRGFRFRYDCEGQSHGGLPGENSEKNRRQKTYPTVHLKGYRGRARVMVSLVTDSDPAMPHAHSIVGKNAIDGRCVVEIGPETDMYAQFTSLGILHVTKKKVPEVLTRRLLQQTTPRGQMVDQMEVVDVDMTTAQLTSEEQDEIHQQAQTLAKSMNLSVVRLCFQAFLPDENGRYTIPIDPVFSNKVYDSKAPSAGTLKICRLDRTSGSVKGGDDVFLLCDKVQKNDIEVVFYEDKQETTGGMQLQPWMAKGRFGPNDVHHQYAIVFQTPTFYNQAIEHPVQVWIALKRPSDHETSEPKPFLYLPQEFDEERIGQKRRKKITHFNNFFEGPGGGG

Experiment [7] addresses GST-Hu-p50 (Homo sapiens, UniProt P19838 7-356).

GST-Hu-p50, sequence (P19838 7-356): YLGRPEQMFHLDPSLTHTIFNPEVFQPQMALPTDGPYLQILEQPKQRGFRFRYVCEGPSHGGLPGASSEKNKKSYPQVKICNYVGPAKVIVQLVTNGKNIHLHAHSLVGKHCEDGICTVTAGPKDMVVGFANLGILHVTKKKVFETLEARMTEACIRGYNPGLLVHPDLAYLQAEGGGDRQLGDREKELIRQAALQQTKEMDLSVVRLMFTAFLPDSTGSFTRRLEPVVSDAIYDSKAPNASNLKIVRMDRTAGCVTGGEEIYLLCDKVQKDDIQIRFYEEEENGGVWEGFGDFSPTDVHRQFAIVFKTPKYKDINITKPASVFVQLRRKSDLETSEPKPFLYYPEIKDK

“CCGATTAACATCAGAGACTTCCCTGATGTTAATCGGGTCTTGATTCGCTTGACGCTGCTG”: the binding signal was 1.92 z-score in experiment [1]; 2.44 z-score in experiment [2]; 2.19 z-score in experiment [3]; 1.11 z-score in experiment [4]; 1.95 z-score in experiment [5]; 3.32 z-score in experiment [6]. This sequence also gave a binding signal in experiment [7] of 1.57 z-score.

As to “CCGATTAACATCAGGGGATTACCTGATGTTAATCGGGTCTTGATTCGCTTGACGCTGCTG”, the binding signal in experiment [1] was determined as 9.27 z-score; in experiment [2], 10.5 z-score; in experiment [3], 9.69 z-score; in experiment [4], 3.93 z-score; in experiment [5], 9.7 z-score; in experiment [6], 9.77 z-score. Also, the binding signal in experiment [7] was 6.76 z-score.

Consider “CCGATTAACATCAAAAACTCCCCTGATGTTAATCGGGTCTTGATTCGCTTGACGCTGCTG”, for which the binding signal was determined as 9.29 z-score in experiment [1]; 8.96 z-score in experiment [2]; 9.57 z-score in experiment [3]; 6.91 z-score in experiment [4]; 8.62 z-score in experiment [5]; 8.06 z-score in experiment [6]. The sequence also displayed a binding signal in experiment [7] of 6.46 z-score.

Consider “CCGATTAACATCAGGGGGACCCCTGATGTTAATCGGGTCTTGATTCGCTTGACGCTGCTG”, for which the binding signal in experiment [1] worked out at 8.92 z-score; in experiment [2], 5.39 z-score; in experiment [3], 4.83 z-score; in experiment [4], 4.63 z-score; in experiment [5] it was 9.89 z-score; in experiment [6], 8.54 z-score. Further, the binding signal in experiment [7] was 5.02 z-score.

Regarding “CCGATTAACATCAGAGAACCCCCTGATGTTAATCGGGTCTTGATTCGCTTGACGCTGCTG”, the binding signal stood at 7.89 z-score in experiment [1]; 6.19 z-score in experiment [2]; 6.92 z-score in experiment [3]; 2.09 z-score in experiment [4]; 7.55 z-score in experiment [5]; 6.18 z-score in experiment [6]. In experiment [7], this sequence returned a binding signal of 6.47 z-score.

Turning to “CCGATTAACATCAGGGAAGAACCTGATGTTAATCGGGTCTTGATTCGCTTGACGCTGCTG”, the binding signal stood at 2.43 z-score in experiment [1]; 3.52 z-score in experiment [2]; 3.35 z-score in experiment [3]; 1.42 z-score in experiment [4]; 8.73 z-score in experiment [5]; 5.54 z-score in experiment [6]. In addition, the binding signal in experiment [7] came out at 2.83 z-score.

In the case of “CCGATTAACATCAGGGGGGTGGATGATGTTAATCGGGTCTTGATTCGCTTGACGCTGCTG”, the binding signal was 4.23 z-score in experiment [1]; 3.15 z-score in experiment [2]; 4.75 z-score in experiment [3]; 3.78 z-score in experiment [4]; 3.78 z-score in experiment [5]; 4.03 z-score in experiment [6]. In experiment [7], the binding signal was 4.19 z-score.

Regarding “CCGATTAACATCAAATAGTCCCCTGATGTTAATCGGGTCTTGATTCGCTTGACGCTGCTG”, the binding signal in experiment [1] is 7.11 z-score; in experiment [2] it was 7.06 z-score; in experiment [3], 6.71 z-score; in experiment [4], 4.46 z-score; in experiment [5] it was 5.51 z-score; in experiment [6], 6.32 z-score. Further, the binding signal in experiment [7] was 5.39 z-score.

As to “CCGATTAACATCAAAAATACCCATGATGTTAATCGGGTCTTGATTCGCTTGACGCTGCTG”, the binding signal came to 4.63 z-score in experiment [1]; 6.47 z-score in experiment [2]; 6.31 z-score in experiment [3]; 2.49 z-score in experiment [4]; 5.48 z-score in experiment [5]; 5.67 z-score in experiment [6]. This sequence had a binding signal in experiment [7] of 5.58 z-score.

As to “CCGATTAACATCAAACTTTCCCCTGATGTTAATCGGGTCTTGATTCGCTTGACGCTGCTG”, the binding signal in experiment [1] amounted to 7.27 z-score; in experiment [2] it was 8.67 z-score; in experiment [3] it was 9.66 z-score; in experiment [4], 8.89 z-score; in experiment [5], 4.44 z-score; in experiment [6], 7.57 z-score. Moreover, in experiment [7], the binding signal turned out to be 6.2 z-score.

As for “CCGATTAACATCAAATTTCCCGTTGATGTTAATCGGGTCTTGATTCGCTTGACGCTGCTG”, the binding signal in experiment [1] amounted to 3.33 z-score; in experiment [2], 5.71 z-score; in experiment [3], 5.5 z-score; in experiment [4] it was 4.13 z-score; in experiment [5] it was 3.24 z-score; in experiment [6], 5.53 z-score. In addition, the binding signal in experiment [7] was 4.24 z-score.

For “CCGATTAACATCAAAAATTCCCGTGATGTTAATCGGGTCTTGATTCGCTTGACGCTGCTG”, the binding signal in experiment [1] was 5.97 z-score; in experiment [2], 8.78 z-score; in experiment [3], 8.06 z-score; in experiment [4], 6.08 z-score; in experiment [5], 7.67 z-score; in experiment [6], 7.49 z-score. Also, in experiment [7], the binding signal was found to be 5.55 z-score.
